Source: the supplement of paper PMC11732987, “Enantioselective OTUD7B fragment discovery through chemoproteomics screening and high-throughput optimisation” (Communications Chemistry, 2025)

Key:
Assay in all cases: log2 ratio of Biotin-Ahx-Ub-VS probe labelling (fragment/DMSO); higher = less target engagement (more negative = stronger competition), active = hit call of the paper (q ≤ 0.05, log2 ratio ≤ -1)
Settings in all cases: compound concentration: 200 uM; treatment time: 3 h
USP34 = USP34 (UniProt Q70CQ2)
USP34, sequence (Q70CQ2 whole entry, the tested form may be a part): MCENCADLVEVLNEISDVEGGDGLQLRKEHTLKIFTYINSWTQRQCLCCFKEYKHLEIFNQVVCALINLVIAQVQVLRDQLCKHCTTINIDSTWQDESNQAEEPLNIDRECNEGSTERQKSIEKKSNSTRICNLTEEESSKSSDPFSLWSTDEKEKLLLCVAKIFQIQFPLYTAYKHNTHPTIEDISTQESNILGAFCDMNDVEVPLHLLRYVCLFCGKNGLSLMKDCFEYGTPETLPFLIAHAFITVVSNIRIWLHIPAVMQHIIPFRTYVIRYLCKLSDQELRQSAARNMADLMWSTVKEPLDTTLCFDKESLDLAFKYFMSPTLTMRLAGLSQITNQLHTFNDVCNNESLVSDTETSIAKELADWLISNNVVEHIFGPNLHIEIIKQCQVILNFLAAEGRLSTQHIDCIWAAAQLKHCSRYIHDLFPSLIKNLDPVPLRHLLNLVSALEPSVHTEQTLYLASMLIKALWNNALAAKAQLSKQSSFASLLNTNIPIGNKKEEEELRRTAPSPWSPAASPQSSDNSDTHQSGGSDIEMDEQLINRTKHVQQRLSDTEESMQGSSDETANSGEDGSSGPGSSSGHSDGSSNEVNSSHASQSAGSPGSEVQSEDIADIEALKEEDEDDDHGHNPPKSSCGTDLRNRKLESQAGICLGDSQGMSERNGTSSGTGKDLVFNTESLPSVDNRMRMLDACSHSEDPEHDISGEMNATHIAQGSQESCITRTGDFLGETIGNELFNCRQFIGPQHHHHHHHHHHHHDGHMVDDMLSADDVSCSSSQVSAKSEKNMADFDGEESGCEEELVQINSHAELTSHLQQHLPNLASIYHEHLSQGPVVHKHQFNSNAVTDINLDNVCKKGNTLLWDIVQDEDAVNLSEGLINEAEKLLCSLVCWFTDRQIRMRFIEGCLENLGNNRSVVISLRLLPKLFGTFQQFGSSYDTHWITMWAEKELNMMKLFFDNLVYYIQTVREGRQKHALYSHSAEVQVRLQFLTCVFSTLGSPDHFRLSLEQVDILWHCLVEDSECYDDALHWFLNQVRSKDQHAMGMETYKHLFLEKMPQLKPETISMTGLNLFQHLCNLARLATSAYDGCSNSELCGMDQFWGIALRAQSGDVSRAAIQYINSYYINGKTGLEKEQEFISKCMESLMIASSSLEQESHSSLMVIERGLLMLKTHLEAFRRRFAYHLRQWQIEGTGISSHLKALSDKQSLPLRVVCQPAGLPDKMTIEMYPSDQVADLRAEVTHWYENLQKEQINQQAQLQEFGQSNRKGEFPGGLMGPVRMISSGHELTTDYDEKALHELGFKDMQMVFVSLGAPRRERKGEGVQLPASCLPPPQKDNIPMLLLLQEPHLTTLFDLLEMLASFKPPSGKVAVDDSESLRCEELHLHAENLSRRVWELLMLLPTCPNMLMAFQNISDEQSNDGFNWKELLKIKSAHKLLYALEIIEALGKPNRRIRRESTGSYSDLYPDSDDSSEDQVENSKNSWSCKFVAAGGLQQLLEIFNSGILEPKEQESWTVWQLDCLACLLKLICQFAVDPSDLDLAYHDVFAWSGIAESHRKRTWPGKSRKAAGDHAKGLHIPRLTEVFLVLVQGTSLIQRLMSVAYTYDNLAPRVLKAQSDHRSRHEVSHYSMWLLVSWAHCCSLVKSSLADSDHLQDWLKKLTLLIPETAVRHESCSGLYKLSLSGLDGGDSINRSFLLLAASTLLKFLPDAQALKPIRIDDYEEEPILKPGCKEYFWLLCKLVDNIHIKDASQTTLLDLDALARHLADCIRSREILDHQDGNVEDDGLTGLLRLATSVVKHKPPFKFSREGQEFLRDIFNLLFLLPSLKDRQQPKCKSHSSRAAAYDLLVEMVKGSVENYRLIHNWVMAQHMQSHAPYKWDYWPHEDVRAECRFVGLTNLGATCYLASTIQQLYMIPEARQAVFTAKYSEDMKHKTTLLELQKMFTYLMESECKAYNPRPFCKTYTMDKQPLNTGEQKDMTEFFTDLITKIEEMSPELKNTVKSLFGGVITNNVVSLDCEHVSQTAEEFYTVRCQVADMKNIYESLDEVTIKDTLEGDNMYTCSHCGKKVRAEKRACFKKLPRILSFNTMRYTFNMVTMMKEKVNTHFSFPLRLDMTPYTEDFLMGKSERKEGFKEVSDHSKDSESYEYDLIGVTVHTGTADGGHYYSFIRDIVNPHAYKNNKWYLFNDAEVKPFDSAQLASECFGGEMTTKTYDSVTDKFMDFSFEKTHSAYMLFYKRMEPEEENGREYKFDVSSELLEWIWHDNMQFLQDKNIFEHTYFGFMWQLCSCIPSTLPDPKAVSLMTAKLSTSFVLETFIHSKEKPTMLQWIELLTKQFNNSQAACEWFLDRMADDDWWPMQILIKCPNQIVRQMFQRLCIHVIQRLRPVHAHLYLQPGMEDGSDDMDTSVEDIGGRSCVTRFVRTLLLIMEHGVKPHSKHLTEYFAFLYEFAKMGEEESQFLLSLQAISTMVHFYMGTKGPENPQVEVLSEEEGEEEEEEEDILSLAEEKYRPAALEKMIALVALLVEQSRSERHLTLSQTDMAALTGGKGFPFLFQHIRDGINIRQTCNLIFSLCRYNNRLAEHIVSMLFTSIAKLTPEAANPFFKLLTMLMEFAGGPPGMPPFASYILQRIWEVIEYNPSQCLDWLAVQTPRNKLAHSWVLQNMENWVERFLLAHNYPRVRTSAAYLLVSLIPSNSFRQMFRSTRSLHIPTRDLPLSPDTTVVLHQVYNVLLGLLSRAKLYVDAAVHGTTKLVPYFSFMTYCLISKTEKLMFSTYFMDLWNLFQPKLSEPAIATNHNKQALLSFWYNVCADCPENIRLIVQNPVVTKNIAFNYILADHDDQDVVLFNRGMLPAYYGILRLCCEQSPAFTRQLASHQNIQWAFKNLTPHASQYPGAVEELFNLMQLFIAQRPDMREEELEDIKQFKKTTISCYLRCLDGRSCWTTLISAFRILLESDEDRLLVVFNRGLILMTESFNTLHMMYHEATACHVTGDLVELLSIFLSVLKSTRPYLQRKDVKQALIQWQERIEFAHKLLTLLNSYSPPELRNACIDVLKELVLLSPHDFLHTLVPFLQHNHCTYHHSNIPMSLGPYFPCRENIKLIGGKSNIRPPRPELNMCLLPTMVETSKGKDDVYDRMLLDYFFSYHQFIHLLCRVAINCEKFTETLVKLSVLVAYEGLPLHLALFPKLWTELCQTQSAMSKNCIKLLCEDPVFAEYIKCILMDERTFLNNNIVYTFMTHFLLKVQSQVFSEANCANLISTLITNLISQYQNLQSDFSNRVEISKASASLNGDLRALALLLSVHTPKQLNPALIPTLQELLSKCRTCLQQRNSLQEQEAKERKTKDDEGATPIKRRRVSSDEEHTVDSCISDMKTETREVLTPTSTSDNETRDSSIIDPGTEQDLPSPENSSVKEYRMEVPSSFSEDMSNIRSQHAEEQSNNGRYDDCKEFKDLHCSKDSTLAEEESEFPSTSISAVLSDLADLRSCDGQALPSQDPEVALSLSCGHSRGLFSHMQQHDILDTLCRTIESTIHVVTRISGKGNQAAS
Outline: (§1)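 Labelled DUBs from HEK293T lysate were NeutrAvidin-enriched, digested with LysC and trypsin, and run by diaPASEF LC-MS/MS. Before that, each 495 µg sample in Tris/CHAPS/IGEPAL buffer with protease inhibitors was treated in triplicate with fragment at 200 µM or vehicle for 3 h, then with Biotin-Ahx-Ub-VS at 0.5 µM final for 1 h. Values are average log2 ratios of fragment over vehicle by unpaired t-test, based on global-median-normalised Spectronaut label-free quantities from proteins with ≥2 unique peptides.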

USP36 = target: T1, USP36 (UniProt Q9P275)
T1 sequence (whole entry): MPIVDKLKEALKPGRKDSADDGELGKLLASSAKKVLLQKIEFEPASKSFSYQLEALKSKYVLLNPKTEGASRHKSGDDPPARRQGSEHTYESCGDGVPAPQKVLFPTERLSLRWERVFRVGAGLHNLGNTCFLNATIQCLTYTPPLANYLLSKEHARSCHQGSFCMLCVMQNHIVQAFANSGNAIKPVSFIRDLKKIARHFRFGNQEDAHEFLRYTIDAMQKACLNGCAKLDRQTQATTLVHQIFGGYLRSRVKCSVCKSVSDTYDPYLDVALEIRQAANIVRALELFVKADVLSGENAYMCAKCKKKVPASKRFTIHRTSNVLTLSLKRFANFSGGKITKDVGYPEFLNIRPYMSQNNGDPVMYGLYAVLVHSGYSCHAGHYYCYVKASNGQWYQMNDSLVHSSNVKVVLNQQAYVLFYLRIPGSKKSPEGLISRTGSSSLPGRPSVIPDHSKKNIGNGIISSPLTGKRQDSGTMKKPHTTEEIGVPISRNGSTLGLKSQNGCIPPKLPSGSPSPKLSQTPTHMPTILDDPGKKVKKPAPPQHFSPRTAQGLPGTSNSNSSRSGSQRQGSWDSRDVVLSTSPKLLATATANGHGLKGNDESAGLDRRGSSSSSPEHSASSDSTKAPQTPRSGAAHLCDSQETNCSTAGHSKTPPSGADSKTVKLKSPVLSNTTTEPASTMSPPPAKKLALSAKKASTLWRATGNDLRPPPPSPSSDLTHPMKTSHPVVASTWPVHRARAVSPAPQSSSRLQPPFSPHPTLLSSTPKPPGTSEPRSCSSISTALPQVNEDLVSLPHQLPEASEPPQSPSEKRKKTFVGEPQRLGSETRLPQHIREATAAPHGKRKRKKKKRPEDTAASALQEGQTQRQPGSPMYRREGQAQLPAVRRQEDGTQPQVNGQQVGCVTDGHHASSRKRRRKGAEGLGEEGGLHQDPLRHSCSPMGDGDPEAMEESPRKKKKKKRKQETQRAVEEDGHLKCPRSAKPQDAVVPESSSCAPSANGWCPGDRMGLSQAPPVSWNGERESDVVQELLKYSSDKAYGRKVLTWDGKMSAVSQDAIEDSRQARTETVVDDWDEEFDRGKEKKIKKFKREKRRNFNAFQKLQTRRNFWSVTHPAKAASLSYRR
Outline: as §1

USP38 = target: T2, USP38 (UniProt Q8NB14)
T2 sequence (whole entry): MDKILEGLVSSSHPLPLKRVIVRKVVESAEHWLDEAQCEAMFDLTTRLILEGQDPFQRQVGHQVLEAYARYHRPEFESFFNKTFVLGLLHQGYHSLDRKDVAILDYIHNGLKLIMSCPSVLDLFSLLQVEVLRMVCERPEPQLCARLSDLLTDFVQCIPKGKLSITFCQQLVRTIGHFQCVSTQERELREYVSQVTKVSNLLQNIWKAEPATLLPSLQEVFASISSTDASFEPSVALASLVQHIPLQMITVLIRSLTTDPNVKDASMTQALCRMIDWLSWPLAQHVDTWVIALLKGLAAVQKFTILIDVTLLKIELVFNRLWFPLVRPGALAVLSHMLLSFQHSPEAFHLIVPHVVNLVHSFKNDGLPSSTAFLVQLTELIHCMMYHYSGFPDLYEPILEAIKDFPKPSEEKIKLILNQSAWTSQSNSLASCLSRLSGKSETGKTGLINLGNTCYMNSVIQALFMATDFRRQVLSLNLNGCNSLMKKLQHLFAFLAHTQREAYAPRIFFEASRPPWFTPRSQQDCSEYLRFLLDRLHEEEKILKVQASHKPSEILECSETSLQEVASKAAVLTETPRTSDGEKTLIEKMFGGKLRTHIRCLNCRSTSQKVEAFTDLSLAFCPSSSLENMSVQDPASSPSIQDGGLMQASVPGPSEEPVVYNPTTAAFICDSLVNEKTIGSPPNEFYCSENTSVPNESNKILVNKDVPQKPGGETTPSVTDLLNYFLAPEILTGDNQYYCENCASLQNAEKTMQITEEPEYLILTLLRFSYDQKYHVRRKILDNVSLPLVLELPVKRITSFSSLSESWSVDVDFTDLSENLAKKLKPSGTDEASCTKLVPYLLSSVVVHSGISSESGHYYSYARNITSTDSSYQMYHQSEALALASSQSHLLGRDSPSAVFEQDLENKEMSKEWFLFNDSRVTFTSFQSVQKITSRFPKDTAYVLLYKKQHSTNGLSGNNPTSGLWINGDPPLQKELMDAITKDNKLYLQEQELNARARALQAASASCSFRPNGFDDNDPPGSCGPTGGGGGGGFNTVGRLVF
Outline: as §1

USP39 = target: T3, USP39 (UniProt Q53GS9)
T3 sequence (whole entry): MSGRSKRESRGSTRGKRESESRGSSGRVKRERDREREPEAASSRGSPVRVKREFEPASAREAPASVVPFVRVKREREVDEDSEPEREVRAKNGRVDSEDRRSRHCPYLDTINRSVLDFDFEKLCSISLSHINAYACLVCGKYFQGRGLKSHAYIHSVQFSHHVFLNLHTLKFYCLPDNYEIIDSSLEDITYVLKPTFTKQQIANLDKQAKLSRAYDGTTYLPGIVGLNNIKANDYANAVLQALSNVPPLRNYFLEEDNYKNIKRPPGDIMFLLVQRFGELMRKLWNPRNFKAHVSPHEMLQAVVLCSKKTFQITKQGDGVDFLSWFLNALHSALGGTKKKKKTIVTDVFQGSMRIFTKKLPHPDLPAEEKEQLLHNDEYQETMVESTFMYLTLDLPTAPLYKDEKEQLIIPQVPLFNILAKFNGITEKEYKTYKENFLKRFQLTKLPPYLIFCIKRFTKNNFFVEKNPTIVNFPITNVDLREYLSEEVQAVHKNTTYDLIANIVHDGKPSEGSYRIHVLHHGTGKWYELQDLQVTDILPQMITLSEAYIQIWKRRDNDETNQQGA
Outline: as §1

USP4 = target: T4, USP4 (UniProt Q13107)
T4 sequence (whole entry): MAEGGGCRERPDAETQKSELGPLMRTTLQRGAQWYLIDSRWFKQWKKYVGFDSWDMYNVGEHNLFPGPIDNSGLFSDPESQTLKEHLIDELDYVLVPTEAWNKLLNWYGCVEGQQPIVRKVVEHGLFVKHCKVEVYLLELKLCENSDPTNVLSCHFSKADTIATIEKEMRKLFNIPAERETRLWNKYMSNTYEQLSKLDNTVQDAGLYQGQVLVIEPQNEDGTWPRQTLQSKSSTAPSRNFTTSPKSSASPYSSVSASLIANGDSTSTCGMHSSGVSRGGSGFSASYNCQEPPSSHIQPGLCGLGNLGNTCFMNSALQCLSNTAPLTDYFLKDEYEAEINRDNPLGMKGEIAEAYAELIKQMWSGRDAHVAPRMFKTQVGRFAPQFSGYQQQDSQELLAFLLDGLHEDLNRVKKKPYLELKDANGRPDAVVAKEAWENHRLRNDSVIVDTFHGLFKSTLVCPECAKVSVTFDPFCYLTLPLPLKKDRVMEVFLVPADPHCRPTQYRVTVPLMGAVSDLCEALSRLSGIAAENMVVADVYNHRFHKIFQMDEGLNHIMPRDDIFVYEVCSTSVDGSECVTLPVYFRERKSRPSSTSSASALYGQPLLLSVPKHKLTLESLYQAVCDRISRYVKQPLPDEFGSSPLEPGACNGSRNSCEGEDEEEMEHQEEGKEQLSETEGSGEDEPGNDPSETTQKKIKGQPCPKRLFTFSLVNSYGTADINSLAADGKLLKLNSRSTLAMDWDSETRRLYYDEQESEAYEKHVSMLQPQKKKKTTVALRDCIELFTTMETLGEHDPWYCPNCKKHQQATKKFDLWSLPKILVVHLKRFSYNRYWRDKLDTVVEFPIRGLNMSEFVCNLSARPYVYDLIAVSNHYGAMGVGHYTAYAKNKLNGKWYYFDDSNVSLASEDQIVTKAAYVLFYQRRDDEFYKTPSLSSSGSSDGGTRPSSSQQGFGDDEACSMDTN
Outline: as §1

Measured: log2 ratio of Biotin-Ahx-Ub-VS probe labelling

CC(NC(=O)CCl)c1ccc2[nH]ncc2c1 (stereo not given)
inactive: USP34 -0.271 | USP36 -0.00241 | USP38 -0.222 | USP39 -0.146 | USP4 -0.324
